Hit rate of the full screen: of about 5,500 compounds, about 2,000 (36%) were called active. Roughly 18% stayed inconclusive and do not appear here. Rule as the data show it: active = normalized growth mostly below about 0.91 (no sharp cut-off); inconclusive = no clear call, values can overlap the other calls; inactive = mostly above about 0.92. Some of the results follow.
Assay: chemical genetic growth profiling, strain panel (AID 1159580);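 also: tested at 20 µM; growth read once vehicle control cultures reached saturation at 30 °C; 1 = growth at the plate median or of vehicle wells; lower values mean less growth of the strain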
Settings: S. cerevisiae deletion strains, growth OD
[1] = locus YGR078C, strain PAC10, active compounds read low
[2] = locus YHR030C, strain SLT2, active compounds read low
[3] = locus YMR263W, strain SAP30, active compounds read low
[4] = locus YNL153C, strain GIM3, active compounds read low

Measured: normalized growth

CC(=O)c1ccc(S(=O)(=O)NC(=O)NC2CCCCC2)cc1
inactive: locus YAL040C, strain CLN3, active compounds read low 1.06 | locus YER002W, strain NOP16, active compounds read low 0.998 | [1] 0.99 | [2] 0.959 | locus YHR079C, strain IRE1, active compounds read low 0.963 | locus YJL095W, strain BCK1, active compounds read low 1.02 | locus YJR066W, strain TOR1, active compounds read low 0.918 | locus YLR113W, strain HOG1, active compounds read low 0.995 | [3] 0.987 | [4] 0.95 | locus YNL175C, strain NOP13, active compounds read low 0.983 | locus YNL183C, strain NPR1, active compounds read low 0.937 | locus YNL197C, strain WHI3, active compounds read low 0.986 | locus YNL224C, strain SQS1, active compounds read low 1.01 | locus YOR083W, strain WHI5 (second series), active compounds read low 1 | locus YOR231W, strain MKK1, active compounds read low 0.967 | locus YPL256C, strain CLN2, active compounds read low 0.965

CCOC(=O)/C(C#N)=C/N=C(N/N=C\c1c(Cl)cccc1Cl)SC
inactive: locus YAL013W, strain DEP1, active compounds read low 0.98 | locus YBR229C, strain ROT2, active compounds read low 1.02 | locus YCL061C, strain MRC1, active compounds read low 1.06 | locus YDL101C, strain DUN1, active compounds read low 1.04 | locus YDR150W, strain NUM1, active compounds read low 1.03 | [1] 0.996 | locus YHR087W, strain rtc3, active compounds read low 1.01 | locus YJL187C, strain SWE1, active compounds read low 0.998 | locus YJR043C, strain POL32, active compounds read low 1.04 | locus YJR075W, strain HOC1, active compounds read low 1.02 | locus YLR058C, strain SHM2 (second series), active compounds read low 0.989 | locus YLR085C, strain ARP6, active compounds read low 0.845 | locus YML094W, strain GIM5, active compounds read low 0.901 | locus YMR219W, strain ESC1, active compounds read low 1.01 | [3] 1.01 | locus YMR307W, strain GAS1, active compounds read low 0.799 | [4] 1.03 | locus YNL322C, strain KRE1, active compounds read low 0.968 | locus YPL055C, strain LGE1, active compounds read low 0.956 | locus YPR135W, strain CTF4, active compounds read low 0.795
active: locus YEL061C, strain CIN8, active compounds read low 0.8 | [2] 0.687 | locus YKL190W, strain CNB1, active compounds read low 0.926 | locus YLR039C, strain RIC1, active compounds read low 0.771 | locus YLR262C, strain YPT6, active compounds read low 0.796 | locus YNL298W, strain CLA4 (second series), active compounds read low 0.795 | locus YNR030W, strain Alg12, active compounds read low 0.863 | locus YPL241C, strain CIN2, active compounds read low 0.764

Reference: PubChem BioAssay AID1159580 (chemical genetic matrix, 2015)
